# Results from PubChem BioAssay (NCATS).
# A number with no mark means an inactive call. Calls come from the whole dose curve; as a rule, active = well fitted curve in the direction sought with a large enough effect; inconclusive = small, poorly fitted or top-dose-only effect, or another doubt; inactive = no such curve, though single readings can be large; an effect the other way counts as inactive or inconclusive. Results filed as inconclusive are left out.
# Tested on: Nanoluciferase (engineered Oplophorus gracilirostris luciferase)
# Test: Primary Nanoluciferase (NLuc) qHTS assay for identification of artifact compounds. (AID 1845222);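 note: NLuc secreted into diluted conditioned medium of S16 cells; 0% = DMSO and -100% = no enzyme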
# Settings: NLuc-conditioned medium, Nano-Glo luminescence, 5 min; series mostly up to 54.1 µM; activity, negative = inhibition: at the top concentration
# Summary of the method: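 qHTS format, against NLuc in S16 cell-conditioned medium. Nano-Glo substrate 1:100 was added after 15 min at room temperature. Luminescence was taken after a further 5 min.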
row,SMILES,"activity, negative = inhibition"
1,COc1ccc(-c2cnc3c(-c4cccc5ncccc45)cnn3c2)cc1,0%
2,COC(=O)N1CCC(n2ncc3c(N4CCOCC4)nc(-c4ccc(NC(=O)NC5CC5)cc4)nc32)CC1,0%
3,COc1ccc(C[C@H]2COC(=O)[C@@H]2Cc2ccc(O[C@@H]3O[C@H](CO)[C@@H](O)[C@H](O)[C@H]3O)c(OC)c2)cc1OC,2.23% [at 25.7 µM]
4,CC(C)(Cc1ccccc1)NCC(O)c1ccc(O)c(NS(C)(=O)=O)c1 (stereo not drawn),-7.97%

# Tested on: not listed separately
# Test: Primary redox qHTS assay for identification of artifact compounds. (AID 1845223);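 note: 0% = DMSO and 100% = reference compound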
# Settings: Amplex Red/HRP redox cycling with DTT, fluorescence; series mostly up to 53.8 µM; redox activity (% of DA3003): at the top concentration
# Summary of the method: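 Amplex Red (25 uM) and HRP (250 mU/mL) in HBSS, with compounds for 15 min, then 250 uM DTT for 30 min, room temperature, dark. Fluorescence 525/598 nm read; normalized to DMSO and 10 uM DA3003; Hill fit.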
row,SMILES,redox activity (% of DA3003)
1,O=S(=O)(NCc1ccccn1)c1ccc(Br)c2ccccc12,-0.394%
2,C/C=C(\C)C(=O)O[C@H]1C=C(CO)C(=O)[C@H](OC(C)=O)[C@H]1C(C)C,-1.84%
3,O=C(NCc1ccccc1)c1ccc2c(=O)n(-c3cccc(C(F)(F)F)c3)c(=S)[nH]c2c1,-0.756%
4,C[C@H](Nc1cc2c(-c3ccc4c(c3)OCO4)noc2cn1)c1ccccc1,-7.37%
5,CC1=CC2/C=C(\C)CCC3OC(C)(C)OC3CCC(=O)C23C(=O)NC(CC(C)C)C3C1C (stereo not drawn),18.5% [at 25.6 µM]
6,COc1ccc(Sc2ccc(NC(=O)c3ccccc3Cl)cc2C#N)cc1,-2.37%
7,COc1ccc([C@H]2OC[C@H]3O[C@@H](O[C@H]4[C@@H]2NC[C@@H]4O)[C@H](O)[C@H]3O)cc1,-0.142%
8,CC(=O)O[C@H]1C[C@@](O)(C(C)C)[C@@H]2[C@@H](OC(=O)c3ccc(O)cc3)CC(C)=CC[C@@]12C,-4.76% [at 25.6 µM]
9,CCCCNc1ncc2c(-c3ccc(S(=O)(=O)N4CCOCC4)cc3)nn(C3CCC(O)CC3)c2n1 (stereo not drawn),-10.5%
10,CN1CCN(C(=O)CN[C@@H]2C[C@H]2c2ccc(OCc3ccccc3)cc2)CC1,12.8%
11,O=C(N[C@H]1CCC[C@H](CO)C1)C1CCN(c2nc3cc(Cl)c(-c4ccc(Cl)cc4)cc3o2)CC1,1.43%
12,Cn1ncc(Cl)c1-c1cc(C(=O)N[C@H](CN)Cc2cccc(F)c2)sc1Cl,-0.428%
13,C=C(C)C(=O)O[C@H]1[C@H]2C(=C)C(=O)O[C@@H]2/C=C(\CO)CC/C=C(/C=O)[C@@H]1O,3.42%
14,Cc1noc(C)c1-c1cc(O)cc(C(O)c2ccccc2)c1 (stereo not drawn),-6.65%
15,C=C1C(=O)OC2/C=C(/C)C3=CC(=O)C(C)(CC(OC(=O)/C(C)=C/COC(C)=O)C12)O3 (stereo not drawn),-5.38% [at 25.6 µM]
16,C[C@@H](O[C@H]1OCCN(Cc2nn(P(=O)(O)O)c(=O)[nH]2)[C@H]1c1ccc(F)cc1)c1cc(C(F)(F)F)cc(C(F)(F)F)c1,2.76% [at 25.6 µM]
17,Cn1ncc(Cl)c1-c1cc(C(=O)NC(CN)Cc2ccc(F)c(F)c2)oc1Cl (stereo not drawn),-1.71%
18,O=c1[nH]c2cccc(N3CCN(Cc4ccc(-c5ccccc5)cc4)CC3)c2o1,-0.378%
19,CS(=O)(=O)Nc1ccc2oc3c(OC(F)F)ccc(C(=O)Nc4c(Cl)cncc4Cl)c3c2c1,0.0287%
20,O=C(NCCCN1CCC2(CC1)OCc1ccccc12)[C@H]1CCCN1Cc1ccccc1,17.7%

row,SMILES,redox activity (% of DA3003)
1,O=C(c1ccc(Cl)cc1)N1CCN(c2ccnc3cc(Cl)ccc23)CC1,3.9%
2,COc1cc(O)cc(OC2OC(CO)C(O)C(O)C2O)c1 (stereo not drawn),8.05%
3,O=C(NCc1ccc(OC(F)(F)F)cc1)C1c2c(F)cccc2C(=O)N1CCc1ccccn1 (stereo not drawn),-1.9%
4,C=CC(=O)N1CC(N2CCN(C(=O)CNc3cc(C4CC4)c(Cl)cc3O)CC2)C1,-4.37%
5,CC(C)CCNC(=O)[C@H](CC(C)C)NC(=O)[C@H]1O[C@@H]1C(=O)O,-2.38%
6,CC(C)c1c(O)ccc2c1CC[C@H]1C(C)(C)CCC[C@]21C,-1.95%
7,CC(=O)O[C@@H]1[C@H](O[C@@H]2O[C@@H](CO)[C@H](O)[C@H]2O)[C@@H](O[C@@H]2O[C@@H](C)[C@H](O[C@@H]3OC[C@@H](O)[C@H](O)[C@H]3O)[C@@H](O)[C@H]2O)[C@H](OC(=O)[C@]23CCC(C)(C)C[C@H]2C2=CCC4[C@@]5(C)CC[C@H](O[C@@H]6O[C@H](C(=O)O)[C@@H](O)[C@H](O)[C@H]6O[C@@H]6O[C@H](CO)[C@H](O)[C@H](O)[C@H]6O)[C@@](C)(C=O)C5CC[C@@]4(C)[C@]2(C)C[C@H]3O)O[C@@H]1C (stereo partly drawn),9.67% [at 11.5 µM]
8,CCN1CCC[C@@H]1CNC(=O)c1ccc2c(c1)NC(=O)c1cccc(C)c1S2,-0.99%
9,C=CCCN1CCC2(CC1)CN(C(=O)c1c(F)cccc1F)c1ccc(Cl)cc12,7.96%
10,O=C(Nc1cnc(Cl)nc1)c1ccc(F)c(F)c1,-2.11%
11,COc1cc(NC(=O)c2cccc(-n3cc(NC(=O)Nc4cccc(C)c4)cn3)c2)cc(OC)c1OC,-0.687%
12,CC(=O)Nc1cccc(Nc2ncnc(N3CCC(OCc4ccc(OC(F)(F)F)cc4)CC3)n2)c1C,-5.46%
13,C=C(C)C(=O)O[C@H]1[C@H]2C(=C)C(=O)O[C@@H]2C[C@@H](C)[C@@H]2O[C@@H]2C(=O)[C@](C)(O)[C@@H]1OC(=O)C(=C)C,-7.49% [at 25.6 µM]
14,CCN1CCN(Cc2ccc(NC(=O)c3ccc(C)c(Oc4ccnc5[nH]ccc45)c3)cc2C(F)(F)F)CC1,12.1%
15,CCCn1ncc(CN2CCCC(C(=O)c3cccc(OC(C)C)c3)C2)c1C (stereo not drawn),10.2%
16,COc1ccc(-c2cnc3c(-c4cccc5ncccc45)cnn3c2)cc1,-0.413%
17,COC(=O)N1CCC(n2ncc3c(N4CCOCC4)nc(-c4ccc(NC(=O)NC5CC5)cc4)nc32)CC1,16.4%
18,COc1ccc(C[C@H]2COC(=O)[C@@H]2Cc2ccc(O[C@@H]3O[C@H](CO)[C@@H](O)[C@H](O)[C@H]3O)c(OC)c2)cc1OC,-3.6% [at 25.6 µM]
19,CC(C)(Cc1ccccc1)NCC(O)c1ccc(O)c(NS(C)(=O)=O)c1 (stereo not drawn),-4.57%
